Screening data: PubChem BioAssay, National Center for Advancing Translational Sciences (NCATS)
Gal4-VP16 FLuc: counter-screen for ROR gamma inhibitors: Gal4-VP16 reporter; Drosophila S2 Gal4-VP16 UAS-luciferase, luminescence, 20 h; Potency, µM (top dose mostly 53.6 µM), for inactives: at the highest dose activity, negative = inhibition, most hits filed as inhibitors; hit rate 3.5% among 310,000; AID 2546;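 note: Gal4-VP16 expression switched on by copper sulfate through the metallothionein promoter; % is set by controls: 0 for no effect and ±100 for the full control effect; nearly all actives have a fitted effect of over 50% in size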
RORg inh: blocks mouse ROR gamma transcriptional activity | P51450 | Drosophila S2 Gal4-RORgamma UAS-luciferase reporter, 20 h | Potency, µM (top dose mostly 53.6 µM), for the others: top-dose activity change, negative = inhibition, usual class: inhibitors | hit rate 5.4% among 310,000 | AID 2551; note: % is set by controls: 0 for no effect and ±100 for the full control effect; nearly all actives have a fitted effect of over 60% in size
Target sequence (P51450 whole entry, looked up, the tested form may be a part): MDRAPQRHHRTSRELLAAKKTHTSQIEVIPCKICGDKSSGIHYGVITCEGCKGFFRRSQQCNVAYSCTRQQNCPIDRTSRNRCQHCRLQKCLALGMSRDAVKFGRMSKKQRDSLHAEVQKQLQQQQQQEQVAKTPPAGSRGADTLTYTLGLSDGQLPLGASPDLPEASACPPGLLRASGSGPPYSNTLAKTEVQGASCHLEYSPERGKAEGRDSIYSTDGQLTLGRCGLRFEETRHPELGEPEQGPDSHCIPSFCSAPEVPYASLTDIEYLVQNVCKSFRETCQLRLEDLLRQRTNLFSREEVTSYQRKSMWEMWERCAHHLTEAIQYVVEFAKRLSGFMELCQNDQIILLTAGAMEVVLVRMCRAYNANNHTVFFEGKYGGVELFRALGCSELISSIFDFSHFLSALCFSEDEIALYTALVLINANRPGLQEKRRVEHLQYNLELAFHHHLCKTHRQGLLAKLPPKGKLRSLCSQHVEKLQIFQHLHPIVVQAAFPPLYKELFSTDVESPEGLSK
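Drosophila Schneider cells stably carrying a metallothionein-driven Gal4 DBD–ROR gamma fusion and a UAS-Photinus luciferase reporter were exposed to compound for 1 hr, then induced with copper sulfate (700 uM final) for 20 hr at ambient temperature before luminescence reading.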
GLP-1R inv ag: GLP-1 receptor (human) inverse agonism. Potency, µM (series often up to 38.3 µM), without a hit: at the top dose activity change, negative = inhibition, hits mostly inhibitors. AID 624417. hit rate 1.6% among 410,000. HEK293 GLP-1R CRE-luciferase, luminescence, 24 h; GLP-1R form is constitutively active. P43220; note: % is set by controls: 0 for no effect and ±100 for the full control effect; nearly all actives have a fitted effect of over 55% in size
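qHTS in 1536-well format: reporter HEK293 cells expressing constitutive GLP-1R activity in DMEM + 10% Nu serum, 24 hr with compounds at 37 deg C, luminescence read after 12 min with detection reagent.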
GLP1R cytotox: cytotoxicity counter-screen for GLP-1 receptor inverse agonists; HEK293 cAMP-luciferase reporter cells, luminescence, 24 h; hit rate 0.13% among 410,000; Potency, µM (doses to about 38.3 µM), for inactives: top-dose activity change, negative = inhibition, actives largely listed as inhibitors;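 note: loss of luciferase light is scored as toxicity; % is set by controls: 0 for no effect and ±100 for the full control effect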
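A 23 nL compound transfer followed 12 hours of cell culture at 37 deg C; exposure then lasted 24 hr. Luciferase assay detection reagent was dispensed and plates read for luminescence after a 12 min room-temperature wait.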
GLP-1R agonist: activates the human GLP-1 receptor; P43220; HEK293 GLP-1R CRE-luciferase, luminescence, 4-6 h; cells express a hypersensitive GLP-1R form; Potency, µM (titrated, usually from 45.6 µM), inactives show top-dose activation, most hits filed as activators; hit rate 0.007% among 380,000; AID 624172; note: % of control where 0% means no effect
Starred values were filed as active, the others as inactive; ? = inconclusive; . = not tested or not shown; [ ] = remark or other dose. Compounds with a hit are over-represented: about 5.9% of the library has one in this group of screens. Calls come from the whole dose curve; as a rule, active = well fitted curve in the direction sought with a large enough effect; inconclusive = small, poorly fitted or top-dose-only effect, or another doubt; inactive = no such curve, though single readings can be large; an effect the other way counts as inactive or inconclusive. Potency is the fitted concentration of half-maximal effect.

SMILES	Gal4-VP16 FLuc	RORg inh	GLP-1R inv ag	GLP1R cytotox	GLP-1R agonist
CC1CC(C)CN(C(=O)c2ccc(-c3ccc([N+](=O)[O-])cc3)o2)C1 (stereo unspecified)	.	.	?	-3%	15%
CCCOc1cccc(-c2cc(C(=O)NN)c3ccccc3n2)c1	?	11µM*	0%	8%	-4%
O=C1CCCCCN1C(=O)c1ccccc1	.	.	2%	-6%	0%
COc1ccc(-n2c(COc3ccc(Cl)cc3Cl)n[nH]c2=S)cc1	.	.	?	-12%	-3%
COc1ccc(/C=N\NC(=O)C2=NNC(=O)C2C)cc1 (stereo unspecified)	3.2µM*	13µM*	1%	1%	-8%
COc1ccc2[nH]c(-c3ccc(C)cc3)cc(=O)c2c1	7.9µM*	10µM*	3.2µM*	0%	-4%
CCN(CC)CCNC(=O)c1ccc(NC(=O)Nc2cccc3ccccc23)cc1	2%	18%	10µM*	7%	14%
COc1ccc(C(C)NC(=S)NCc2ccc(F)cc2)cc1 (stereo unspecified)	1µM*	5.6µM*	?	?	10%
COc1ccccc1N1CCN(C(=S)NC(=O)c2ccc([N+](=O)[O-])cc2)CC1	.	.	-22%	-33%	-5%
COC(=O)c1ccc2c(=O)n(-c3ccccc3F)c(=S)[nH]c2c1	5.6µM*	3.2µM*	-22%	7%	1%
COC(=O)c1cc2sccc2n1CC(=O)Nc1cc(Cl)ccc1OC	.	.	?	-4%	.
O=Cc1ccc(O)c2ncccc12	0.56µM*	1µM*	-80%	424%	6%
CCN(C(=O)Cn1c(SCC(=O)Nc2ccc(OC)cc2)nc2ccccc21)c1cccc(C)c1	.	.	-14%	6%	.
CC1=NN(C(=O)c2ccccc2Cl)C(O)(c2cccnc2)C1 (stereo unspecified)	?	?	-14%	-17%	11%
CC(NC(=O)c1ccc2c(c1)N(Cc1cccc(F)c1)C(=O)c1ccccc1S2)c1ccccc1 (stereo unspecified)	.	.	?	6%	.
Nc1cccc(S(=O)(=O)O)c1	5%	11%	.	.	.
O=C(N/N=C/c1cccc([N+](=O)[O-])c1)C1COc2ccccc2O1 (stereo unspecified)	10%	16%	-22%	-2%	2%
Cc1cccc(Cn2cnc3ccccc32)c1	-23%	?	-24%	70%	11%
Clc1ccc(CSC2=NCCCN2)cc1Cl	9%	4%	8.9µM*	-25%	-3%
CC(C)N(C(C)C)S(=O)(=O)c1ccc(NN)nc1	?	14µM*	?	?	-4%
Cc1ccc(NC(=O)CN(C)C(=O)c2cc(-c3cccs3)nn2-c2ccccc2)cc1	.	.	7.9µM*	6%	4%
C/C(CCc1ccc2c(c1)OCO2)=N\NC(=O)c1ccccc1	18%	-16%	18%	-2%	3%
C[C@]12CCC(=O)C=C1CC[C@@H]1[C@@H]2[C@@H](O)C[C@@]2(C)[C@H]1CC[C@]2(O)C(=O)COP(=O)(O)O	5%	-2%	.	.	-1%
Cc1cccc(OC2CCN(Cc3nc(CC4CC4)no3)CC2)c1	8%	?	13µM*	17%	8%
CCc1cc(Br)ccc1NC(=S)NCCc1ccccc1	6.3µM*	5µM*	?	?	2%
SMILES	Gal4-VP16 FLuc	RORg inh	GLP-1R inv ag	GLP1R cytotox	GLP-1R agonist
COc1ccccc1NC(=O)Nc1nc(CC(=O)Nc2cccc(F)c2)cs1	.	.	?	?	-29%
O=C(CSc1ccccc1)Nc1nnc(COc2ccc(Cl)cc2)s1	?	11µM*	-29%	8%	1%
COc1ccc2[nH]c(C)c(CCNC(=S)Nc3ccccc3OC)c2c1	-1%	10µM*	-28%	?	-2%
CN1CCN(c2ccc(NC(=O)COc3cccc4ccccc34)cc2)CC1	6%	?	10µM*	1%	14%
CC(C)(C)C1=NN(C(=O)c2ccccc2)C(O)(C(C)(C)C)C1 (stereo unspecified)	2%	7%	?	-7%	6%
Cc1ccc(-n2ncc3c(NCCC4=CCCCC4)ncnc32)cc1C	.	.	21%	17%	.
COC(=O)[C@@]1(Cc2ccccc2)[C@H]2c3cc(C(=O)N(C)C)n(CCO)c3C[C@H]2CN1C(=O)c1ccccc1	2%	-1%	.	.	.
CC(/C=C/c1ccccc1)=N/NC(=O)c1cccc(Br)c1	3.5µM*	2.2µM*	?	?	3%
S=C(NCc1ccccc1)N/N=C/c1cccs1	0.79µM*	0.4µM*	?	?	9%
O=c1c(/C=N/OCc2ccc(Cl)cc2Cl)c[nH]n1-c1cccc(Cl)n1	20µM*	13µM*	-24%	18%	-3%
CC(=O)Nc1cccc(NC(=O)CSc2nnc(NC(=O)c3ccco3)s2)c1	-3%	-3%	11%	18%	1%
C=CCSc1n[nH]c(-c2ccc(OCCCC)cc2)n1	8.9µM*	8.9µM*	?	?	21%
COc1ccccc1OCCNC(=O)c1cc(C2CC2)nc2c1cnn2C(C)C	.	.	2%	-15%	-2%
CCc1ccc2nc(N(Cc3cccnc3)C(=O)c3cccs3)sc2c1	.	.	8%	10%	.
COc1cccc(C2=NN(C(=O)c3ccco3)C(O)(C(F)(F)F)C2)c1 (stereo unspecified)	?	5.6µM*	-30%	1%	9%
COc1ccccc1-c1cc(C(=O)N/N=C/c2ccc(C)s2)c2ccccc2n1	4.5µM*	2.8µM*	-8%	-4%	-4%
Cc1ccc(NC(=O)c2cc3ccccc3o2)cc1Cl	-15%	-8%	13µM*	0%	7%
CC(Oc1ccccc1)C(=O)N1CCN=C1SCc1ccccc1F (stereo unspecified)	-4%	34%	4µM*	-6%	12%
OC(COc1ccc(Cl)cc1)CN1CCN(c2ccccn2)CC1 (stereo unspecified)	.	.	?	10%	-4%
CCCCNC(=O)C(CC)Sc1nc2ccccc2c(=O)n1CCc1ccc(OC)c(OC)c1 (stereo unspecified)	.	.	3%	23%	.
Cc1ccc(S(=O)(=O)/N=C2/C=C(Sc3ncn[nH]3)C(=O)c3ccccc32)c(C)c1	5µM*	11µM*	.	.	.
CC(C)(C)c1csc(NC(=O)c2ccccc2O)n1	2.5µM*	?	?	?	-14%
O=C(N/N=C/c1c[nH]c2ccc(Br)cc12)c1ccn(Cc2ccc(Cl)cc2Cl)n1	-5%	3%	11µM*	-9%	-2%
CCN(CC)C(=O)C1=C(C)N(Cc2ccc(F)cc2)C(=O)C(CC(=O)NC(c2ccccc2)c2ccccc2)C1 (stereo unspecified)	.	.	11µM*	-27%	4%
COC(=O)NC(/C(C(=O)OC)=C(\C)NCc1ccccc1)c1ccc2ccccc2c1 (stereo unspecified)	4%[10 µM]	17%[10 µM]	.	.	.
CC1(C)Cc2ccccc2C(C(=O)c2ccccc2)=N1	3%	7.9µM*	?	6%	0%
CC1=C(C(=O)OCc2ccccc2)C(c2cccs2)N2C(=O)CCSC2=N1 (stereo unspecified)	5%	41%	11µM*	-5%	17%
